Screening data: PubChem BioAssay, National Center for Advancing Translational Sciences (NCATS)
BRCA1 expr act: BRCA1 expression activation | MCF7-BRCA1-FFLuc reporter, luminescence, 48 h; response scale: scaled: vehicle 0%, 10 µM genistein 100% | Potency, µM (top dose mostly 46.1 µM), for inactives: at the top dose activation, actives largely listed as activators | 380,000 compounds, 1.1% hits; also: nearly all actives have a fitted effect of over 80% in size
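MCF7-BRCA1-FFLuc, 2000 cells/well; 2 h attach, 37 °C/5% CO2; compound 48 h; luciferase substrate 15 min; luminescence end-point. Norm. to genistein 10 microM max activation and DMSO; concentration-response curves fitted.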
USP1 inh: blocks the human USP1/UAF1 deubiquitinase complex. recombinant USP1/UAF1, Ub-Rhodamine cleavage fluorescence. Potency, µM (series often up to 57.1 µM), inactives show top-dose activity change, negative = inhibition, most hits filed as inhibitors. 390,000 compounds, 0.23% hits. AID 743255; also: % is scaled to controls: 0 for no effect and ±100 for the full control effect; nearly all actives have a fitted effect of over 60% in size
Target sequence (O94782 whole entry, looked up): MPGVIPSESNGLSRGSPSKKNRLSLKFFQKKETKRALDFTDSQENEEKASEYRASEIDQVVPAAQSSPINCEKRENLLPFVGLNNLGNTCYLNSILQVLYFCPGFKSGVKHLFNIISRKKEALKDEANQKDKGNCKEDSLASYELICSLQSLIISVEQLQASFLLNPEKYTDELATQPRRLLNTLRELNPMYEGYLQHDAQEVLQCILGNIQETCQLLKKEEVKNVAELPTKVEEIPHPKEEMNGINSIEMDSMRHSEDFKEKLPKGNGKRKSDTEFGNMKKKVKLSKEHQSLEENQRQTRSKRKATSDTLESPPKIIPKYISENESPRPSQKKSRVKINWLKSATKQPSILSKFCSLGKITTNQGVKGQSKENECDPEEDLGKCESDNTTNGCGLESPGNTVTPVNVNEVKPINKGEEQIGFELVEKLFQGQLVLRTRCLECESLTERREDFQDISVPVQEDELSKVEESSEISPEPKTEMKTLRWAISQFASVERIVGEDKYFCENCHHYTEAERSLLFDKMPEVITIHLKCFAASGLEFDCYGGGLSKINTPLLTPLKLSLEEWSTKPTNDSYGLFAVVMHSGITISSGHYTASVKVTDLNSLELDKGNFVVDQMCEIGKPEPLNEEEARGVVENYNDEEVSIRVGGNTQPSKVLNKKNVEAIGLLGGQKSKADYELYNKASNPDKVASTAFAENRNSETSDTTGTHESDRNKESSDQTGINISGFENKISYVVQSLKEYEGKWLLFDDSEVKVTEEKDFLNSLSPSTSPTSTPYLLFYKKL
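USP1/UAF1 complex at 1 nM was preincubated with compound for 15 min at room temperature, then Ub-Rho substrate (150nM final) was added. Fluorescence (480/540 nm) was read kinetically, 6 reads every 60 seconds.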
EPAC1 ag: activates human EPAC1 exchange factor; EPAC1 agonist qHTS, biochemical assay; response scale: 100% = response to 6.5 mM cAMP; Potency, µM (highest dose often 154 µM), inactives show at the top dose activation, usual class: activators; 360,000 compounds, 0.073% hits; also: nearly all actives have a fitted effect of over 60% in size
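Compounds were pinned as a concentration titration into mixtures of EPAC1 (100 nM), BODIPY-GDP-loaded Rap1B (250 nM) and GDP (50 uM). After 5 min at room temperature, fluorescence was followed for 30 min; activity was scaled to 6.5 mM cAMP.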
EPAC2 ag: EPAC2 (human) agonism | 360,000 compounds, 0.079% hits | Q8WZA2 | Potency, µM (titrated, usually from 154 µM), for inactives: at the top dose activation, most hits filed as activators | EPAC2 activation, biochemical qHTS; response scale: 100% = 6.5 mM cAMP response | AID 720711; also: nearly all actives have a fitted effect of over 50% in size
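qHTS, titration series. 100 nM EPAC2 / 250 nM Rap1B-BODIPY-GDP / 50 uM GDP; RT; ex 480/em 540 nm, 5-min reads to 30 min. Norm. to 6.5 mM cAMP = activation.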
EPAC2 antagonist: blocks human EPAC2 exchange factor; Q8WZA2; EPAC2 GEF exchange of Rap1B-BODIPY-GDP, fluorescence; Potency, µM (titrated, usually from 114 µM), for the others: top-dose activity, negative = inhibition, most hits filed as inhibitors; 360,000 compounds, 0.18% hits; also: % is scaled to controls: 0 for no effect and ±100 for the full control effect; nearly all actives have a fitted effect of over 45% in size
EPAC1 antag: blocks human EPAC1 exchange factor; O95398; EPAC1 GEF assay, Rap1b-BODIPY-GDP exchange fluorescence; Potency, µM (series often up to 115 µM), without a hit: at the highest dose activity change, negative = inhibition, usual class: inhibitors; 360,000 compounds, 0.14% hits;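 also: plate controls were vehicle for no effect and positive control for full effect; nearly all actives have a fitted effect of over 50% in size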
Starred values were filed as active, the others as inactive; i = inactive; ? = inconclusive; · = no result shown. Rows were chosen to be rich in hits. Some 1.4% of all compounds tested hit in one or more screens of this group. Calls follow the shape of the dose curve; as a rule, active = well fitted curve in the direction sought with a large enough effect; inconclusive = small, poorly fitted or top-dose-only effect, or another doubt; inactive = no such curve, though single readings can be large; an effect the other way counts as inactive or inconclusive. Potency is read from the fitted curve at half-maximal effect.

SMILES | BRCA1 expr act | USP1 inh | EPAC1 ag | EPAC2 ag | EPAC2 antagonist | EPAC1 antag
Cc1ccc(C(=O)NCCSC(C)(C)C)cc1[N+](=O)[O-] | 11µM* | -3% | -3% | 1% | 7% | 2%
Cn1cnnc1SCCOc1ccc(Cl)cc1 | 76% | -26% | 6% | 4% | 6% | -10%
COc1ccc(Cn2c(C(=O)O)c(CNCc3ccco3)c3ccc(OC)cc32)cc1 | -31% | -7% | · | · | · | ·
CCCc1cc(=O)[nH]c(SCC(=O)Nc2nc3ccc(OCC)cc3s2)n1 | 25% | -2% | 1% | 2% | 2% | -8%
Brc1ccc(-c2nc(-c3ccncc3)no2)cc1 | ? | -19% | 5% | 5% | 18% | 1%
CC1CN(S(=O)(=O)c2cccc(C(=O)Nc3ccccc3N3CCOCC3)c2)CC(C)O1 (stereo not given) | -36% | -11% | 25µM* | 2% | 11% | -19%
COc1ccccc1/C=N\Nc1ccccc1[N+](=O)[O-] | 10µM* | -6% | -2% | 9% | 7% | 5%
O=C(NN=Cc1ccc2c(c1)OCO2)NN=Cc1ccc2c(c1)OCO2 | 70% | 0% | 1% | -1% | 3% | -5%
Cc1cc(C)c2c(=O)cc(C(=O)Nc3ccccc3C(F)(F)F)oc2c1 | · | -12% | · | · | · | ·
CC(=O)Nc1cnc(-c2cc(C)c(O)c(C)c2)cn1 | 8.9µM* | · | -6% | 16% | 5% | -5%
Cc1sc(NC(=O)CSC2=NCCS2)nc1-c1ccccc1 | -51% | -11% | 4% | 21% | -2% | 1%
O=C(c1cnn(-c2ccccc2)c1)c1cc(F)ccc1O | 10µM* | -15% | -6% | 11% | 3% | -8%
COc1ccc2oc(=N)c(C(=O)Nc3ccccc3Cl)cc2c1 | 4.5µM* | -12% | -2% | 0% | 7% | -9%
Cc1ccc(S(=O)(=O)N2C[C@H]3C(=O)C[C@@H](c4cccc(Cl)c4)N(S(=O)(=O)c4ccc(C)cc4)[C@H]3C[C@H]2c2ccc(Cl)cc2)cc1 | 7% | -10% | -9% | 6% | 3% | -8%
C=CCN1C(=O)/C(=C\C=C2\N(C)c3ccccc3C2(C)C)SC1=S | 14% | ? | 6% | 20% | 204% | 10%
CC1=Nc2ccc(C)cc2/C1=C/c1c(N)n2c(S(=O)(=O)C(C)C)nsc2nc1=O | -24% | -25% | -22% | -11% | -5% | 50µM*
CC(C)(C)NCC(=O)N/N=C/c1ccc(OCc2ccccc2)cc1 | 10µM* | -18% | -3% | -2% | -1% | 11%
Cn1c(SCc2ccc(C#N)cc2Cl)nc2ccccc21 | 4.5µM* | -25% | 12% | 17% | -5% | 0%
Cc1ccc2nc(N3C(=O)C(O)=C(C(=O)c4ccc(C)o4)C3c3cccc(O)c3)sc2c1 (stereo not given) | -22% | -19% | -13% | -7% | 7% | 50µM*
COc1ccc2c(=O)c3ccccc3oc2c1 | ? | -11% | -3% | 6% | -20% | -12%
O=c1cc(-c2ccccc2Cl)oc2c(NS(=O)(=O)c3cc(Cl)cc(Cl)c3O)ccc(O)c12 | -56% | 25µM* | 1% | 0% | 28µM* | 35µM*
O=C(CN1CCCCCC1)Nc1ccccc1Oc1ccccc1 | 0% | -2% | 6% | 16% | 40µM* | -11%
Nc1nnc(SCCOc2ccc(Br)cc2)s1 | 11µM* | -9% | 4% | -10% | -2% | 8%
Cc1c(O)ccc2c1OC(C)(C)CC2 | -3% | · | · | · | · | ·
O=C(O)c1cc(N/N=C/c2c[nH]c3ccccc23)ccc1Cl | 3.2µM* | -8% | 4% | 0% | -6% | -18%
SMILES | BRCA1 expr act | USP1 inh | EPAC1 ag | EPAC2 ag | EPAC2 antagonist | EPAC1 antag
CCC[C@H]1COCCS(=O)(=O)N1Cc1ccccc1 | 5% | -4% | -6% | 14% | 5% | -8%
O=C(Nc1ccccc1)N1CCCC2CCCCC21 (stereo not given) | 11µM* | -11% | 2% | 4% | 1% | -15%
CCOC(=O)C1=C(c2ccccc2)N=c2s/c(=C\c3ccco3)c(=O)n2C1c1cccs1 (stereo not given) | -30% | -13% | 5% | 8% | -2% | ?
COc1ccccc1/C=C/C=c1\sc2nc(=O)c(Cc3ccccc3)nn2c1=O | -5% | -16% | 8% | ? | 6% | 35µM*
O=C(c1ccc(F)cc1)c1ccc(N2CCCC2)cc1 | 3.2µM* | -25% | 11% | 14% | 6% | 5%
Cc1ccc(COc2ccc(C)nc2[N+](=O)[O-])cc1 | 4.5µM* | -12% | 1% | 6% | 5% | -13%
Cc1cc(C)c2c(CN(C)Cc3ccccc3)cc(=O)oc2c1 | 13µM* | · | 6% | 13% | -27% | 0%
CC(=O)Nc1ccc(NC(=O)c2cccc(S(=O)(=O)N3CCCCCC3)c2)cc1 | -23% | -13% | -1% | -6% | 20% | -8%
Cn1nccc1C(=O)Nc1ccc(Cl)cc1 | ? | -4% | -8% | 5% | 11% | 7%
COc1cccc(Oc2cc(Cl)nc(N)n2)c1 | -31% | -17% | 7% | 9% | -2% | -7%
CNC(=S)N/N=C/c1ccc(C(C)C)cc1 | 5µM* | -7% | 2% | 9% | -2% | 0%
Cn1c(CNC(=O)CNC(=O)Cc2ccc(F)cc2)cc(=O)n(C)c1=O | 13% | -28% | -6% | 0% | 4% | 1%
CCOC(=O)c1ccc(-n2cnc(-c3ccc([N+](=O)[O-])cc3)c2)cc1 | 9% | · | 10% | 10% | -6% | -8%
CC(C)Oc1ccccc1/C=N/Nc1ccccc1[N+](=O)[O-] | 36% | -4% | 9% | 17% | -15% | -9%
COc1ccc(CNC(=O)CSc2ccsc2[N+](=O)[O-])cc1 | 10µM* | -23% | -3% | 10% | -13% | -9%
CCN(c1ccccc1)c1ncnc2c1cnn2-c1ccccc1 | 5µM* | -17% | 9% | 17% | -3% | -11%
CC(/C=C1\SC(=S)N(NC(=O)c2ccccc2C)C1=O)=C\c1ccccc1 | -15% | -15% | 7% | 0% | -7% | -2%
COc1ccc(NC(C)C(=O)N/N=C/c2ccccc2OCc2ccc(Br)cc2)cc1 (stereo not given) | 4µM* | -9% | 9% | 4% | -5% | 13%
O=C(CSCc1cccc(F)c1)NCc1ccccc1 | 11µM* | -15% | 2% | -10% | 0% | -20%
O=C(CSc1nnnn1Cc1ccccc1)c1ccc(F)cc1 | ? | -20% | -12% | 6% | -2% | -17%
O=C(CCCN1C(=O)/C(=C/c2cccs2)SC1=S)Nc1ccccn1 | -58% | -15% | -3% | 2% | 5% | -1%
Nc1ccccc1SCC(=O)N1CCc2ccccc21 | 69% | -2% | 1% | 5% | -4% | -19%
Cc1nc2ccccc2c(=O)n1/N=C/c1ccc(O)cc1O | 14% | -22% | -10% | 3% | 5% | -28%
O=C(Cn1cc(SCc2ccc(C(F)(F)F)cc2)c2ccccc21)N1CCCC1 | · | 3% | · | · | · | ·
